The results in this text go back to PubChem BioAssay (NCI).

Compounds without any hit were thinned out: in the full panel of roughly 83,000, 20% have a hit.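 How to read the values: 0–100, growth inhibition (40 = 60% inhibited); 0, no net growth; -100 to 0, cell death (-40 = 40% of starting cells died; -100 = all dead).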 Activity calls are given as the source filed them. The calls were made as follows: active = growth percent below 10; inactive = the rest.

For one assay, the system named is HCT-15 colon. The assay can be described thus: NCI-60 one-dose screen, 48 h (100 = growth as untreated, 0 = no growth, -100 = all killed). To be noted: 10 µM unless noted.
In the case of `CC/C(=C(/c1ccc(Cl)cc1)c1ccc(OCCN2CCCC2)cc1)c1ccc(OC)cc1`, the growth is 28.1% (inactive).
As for `Nc1ncnc2c1N=C(c1ccc(Cl)cc1)CC(c1ccc3c(c1)OCO3)N2` (stereo not given), the growth is 98.6% (inactive).
The same measure, in the same setting: to `N=C(N)c1ccc(-c2ccc(-c3ccc(F)cc3)o2)o1` belongs -0.304% (active); to `CCCCC(=O)c1ccco1`, 102% (inactive).
Take `C/C(=C(/c1ccc(Cl)cc1)c1ccc(OCCN2CCCC2)cc1)c1ccc(Cl)cc1`: the growth was 42.1% (inactive).
Still for that read-out and setting: next, `COC(=O)c1c2c(c[n+]([O-])c1C)C(=O)C(NCc1ccccc1)=CC2=O`: -60.1% (active).
Turning to `Fc1ccc(-c2nn(-c3ccccc3)cc2-c2nc3ccccc3o2)cc1`, the growth was 33.9% (inactive).
As for `COc1ccc2c3c([nH]c2c1)C(=O)c1nc(C)ccc1C3=O`, the growth is 22.3% (inactive).
As for `CCN(C(=O)N1CCN(c2cc3c(cc2F)c(=O)c(C(=O)O)cn3C2CC2)CC1)c1nc(-c2ccc(Cl)cc2)cs1`, the growth is 10.2% (inactive).
The same measure, in the same setting: next, `CCCNC(=O)Oc1ccc(/C(=C(/C)Cc2ccc(OC)cc2)c2ccc(OCCCN(C)C)cc2)cc1`: 70.3% (inactive).
Same read-out and setting: to `CC(=O)OCc1nc(C#N)c(N(C)C)o1` belongs 88.6% (inactive).
Still for that read-out and setting: to `Cn1ccnc1C(=O)C(=O)Nc1ccc(CC(=O)Nc2ccccc2)cc1` belongs 96.9% (inactive); to `O=C(CN1C(=O)CCC1=O)Nc1ncc(Cc2ccc(F)cc2)s1`, 102% (inactive); to `CNc1nc(S(=O)c2ccc(C#N)cc2)nc2ccccc12` (stereo not given), 81% (inactive).
Turning to `Cn1c(-c2ccc(Br)cc2)c(O)c(=O)c2c(F)cccc21`, the growth was 23.9% (inactive).
On the same count and under the same terms, to `CCN(CC)CCCN1C(=O)c2c(c(C)c3c(oc4cc(O)ccc43)c2C)C1=O` belongs -79.2% (active).
On to `Cn1ccc2c3c(ccc21)CC3=O`, for which the growth was 105% (inactive).
On the same count and under the same terms, to `O=C1N[C@@H]2NC(=[N+]3CCOCC3)N[C@@H]2N1` belongs 104% (inactive); to `CCCCCOc1ccc(C(=O)/C(Br)=C/C(=O)O)cc1`, 89.1% (inactive).
On the same count and under the same terms, to `O=C(/C=C/c1ccccc1)c1cccc(OCCCOc2cccc(C(=O)/C=C/c3ccccc3)c2)c1` belongs 57.4% (inactive).
In the case of `O=C(Cc1ccccc1)Nc1nc(O)c(/C=C2\C(=O)C=Cc3ccccc32)s1`, the growth is 100% (inactive).
Consider `Nc1c(C(=O)Nc2ccncc2)sc2nc3c(cc12)CCCCCC3`, for which the growth is 63.5% (inactive).
On the same count and under the same terms, next, `COc1ccc(C(=O)Nc2cccc(C3CC(=O)c4c(cc(OC)c(OC)c4OC)O3)c2)cc1` (stereo not given): 13.3% (inactive).
For `O=C(c1cc2ccccc2o1)c1nn(-c2ccccc2)/c(=N/N=Cc2cn(-c3ccccc3)nc2-c2cc3ccccc3oc2=O)s1`, the growth was 87.8% (inactive).
With `CCCCCCCCCCCCCCCCCCOc1ccccc1CC(=O)NCC[N+]1(C)CCCC1`, the growth was 93.9% (inactive).
For `O=C(CSc1nc(-c2ccccc2)[nH]c1S(=O)(=O)c1ccccc1)NC1CC1`, the growth is 28.2% (inactive).
Regarding `CC(C)N1CCN(Cc2ccc3c(NNC(=O)c4ccccc4)nc4cc(F)ccc4n23)CC1`, the growth was 31.7% (inactive).
Still for that read-out and setting: next, `O=S(=O)(NCCCNc1nccc(-c2c(-c3ccc(F)c(O)c3)nc3occn23)n1)c1ccccc1`: 103% (inactive).
For the molecule `COc1cc(-c2csc(NC(=O)c3cc(-n4cnc(C)c4)cc(C(F)(F)F)c3)n2)cc(OC)c1OC`, the growth is 39.5% (inactive).
Same read-out and setting: next, `COc1cc2c(c(OC)c1OC)CCC(c1cccc(C(=O)Nc3cccc(Br)c3)c1)O2` (stereo not given): 67% (inactive).
For the molecule `Cc1nn(-c2ccccc2)c(Oc2ccccn2)c1-c1nc2ccccc2s1`, the growth is 91.4% (inactive).
Turning to `CSc1nnc(-c2cnn3c2NC(c2ccccc2)C3)n1-c1ccc(C(F)(F)F)cc1` (stereo not given), the growth is 35.1% (inactive).
The same measure, in the same setting: next, `Cc1ccc(-c2cc(-c3ccc(Cl)cc3)nc(NC(=O)c3cccnc3)n2)cc1`: 94.5% (inactive); `CC1=C(C(=O)OC(C)C)C(c2ccc3c(c2)OCO3)NC(=S)N1` (stereo not given): 100% (inactive).
On the same count and under the same terms, to `CCOC(=O)c1c2c(n3ccc(C)cc13)C(=O)c1ccccc1C2=O` belongs 85.2% (inactive); to `O=S(=O)(NCCNc1cc(-c2c(-c3cccc(O)c3)nc3sccn23)ccn1)c1ccc(C(F)(F)F)cc1`, 25.2% (inactive).
On the same count and under the same terms, next, `Cc1nc2ncnc(Cl)c2[nH]1`: 100% (inactive); `N#Cc1nn(-c2cc(=O)[nH]c3ccc(Cl)cc23)c(N)c1C#N`: 108% (inactive); `C#COc1cccc(Nc2ncnc3ncc(NC(=O)CCl)cc23)c1`: -30.3% [6.25 µM] (active).
On to `COC(=O)[C@]1(C)CCC[C@]2(C)[C@H]3C[C@H]4C(C(C)C)=C[C@]3(CC[C@H]21)[C@H]1[C@@H]4[C@@H](OCCC#N)CC[C@@H]1OCCC#N`, for which the growth was 29.9% (inactive).

Another assay deals with HT29 colon. The description is as above. To be noted: 10 µM unless noted.
Take `CC/C(=C(/c1ccc(Cl)cc1)c1ccc(OCCN2CCCC2)cc1)c1ccc(OC)cc1`: the growth is 13.7% (inactive).
Still for that read-out and setting: to `Nc1ncnc2c1N=C(c1ccc(Cl)cc1)CC(c1ccc3c(c1)OCO3)N2` (stereo not given) belongs 91.7% (inactive).
Same read-out and setting: to `N=C(N)c1ccc(-c2ccc(-c3ccc(F)cc3)o2)o1` belongs -20.3% (active).
As for `CCCCC(=O)c1ccco1`, the growth is 103% (inactive).
Still for that read-out and setting: to `C/C(=C(/c1ccc(Cl)cc1)c1ccc(OCCN2CCCC2)cc1)c1ccc(Cl)cc1` belongs 9.33% (active); to `COC(=O)c1c2c(c[n+]([O-])c1C)C(=O)C(NCc1ccccc1)=CC2=O`, -0.488% (active).
Still for that read-out and setting: to `Fc1ccc(-c2nn(-c3ccccc3)cc2-c2nc3ccccc3o2)cc1` belongs 99.6% (inactive); to `COc1ccc2c3c([nH]c2c1)C(=O)c1nc(C)ccc1C3=O`, 74.9% (inactive).
The same measure, in the same setting: next, `CCN(C(=O)N1CCN(c2cc3c(cc2F)c(=O)c(C(=O)O)cn3C2CC2)CC1)c1nc(-c2ccc(Cl)cc2)cs1`: 5.63% (active); `CCCNC(=O)Oc1ccc(/C(=C(/C)Cc2ccc(OC)cc2)c2ccc(OCCCN(C)C)cc2)cc1`: 25.7% (inactive); `CC(=O)OCc1nc(C#N)c(N(C)C)o1`: 99.2% (inactive).
Turning to `Cn1ccnc1C(=O)C(=O)Nc1ccc(CC(=O)Nc2ccccc2)cc1`, the growth was 107% (inactive).
On to `O=C(CN1C(=O)CCC1=O)Nc1ncc(Cc2ccc(F)cc2)s1`, for which the growth was 106% (inactive).
On the same count and under the same terms, to `CNc1nc(S(=O)c2ccc(C#N)cc2)nc2ccccc12` (stereo not given) belongs 81.8% (inactive).
`Cn1c(-c2ccc(Br)cc2)c(O)c(=O)c2c(F)cccc21`: the growth is 36.6% (inactive).
On the same count and under the same terms, to `CCN(CC)CCCN1C(=O)c2c(c(C)c3c(oc4cc(O)ccc43)c2C)C1=O` belongs -61.8% (active); to `Cn1ccc2c3c(ccc21)CC3=O`, 116% (inactive).
On the same count and under the same terms, next, `O=C1N[C@@H]2NC(=[N+]3CCOCC3)N[C@@H]2N1`: 110% (inactive).
The same measure, in the same setting: to `CCCCCOc1ccc(C(=O)/C(Br)=C/C(=O)O)cc1` belongs 105% (inactive); to `O=C(/C=C/c1ccccc1)c1cccc(OCCCOc2cccc(C(=O)/C=C/c3ccccc3)c2)c1`, 52.4% (inactive).
As to `O=C(Cc1ccccc1)Nc1nc(O)c(/C=C2\C(=O)C=Cc3ccccc32)s1`, the growth was 111% (inactive).
As for `Nc1c(C(=O)Nc2ccncc2)sc2nc3c(cc12)CCCCCC3`, the growth is 41.9% (inactive).
`COc1ccc(C(=O)Nc2cccc(C3CC(=O)c4c(cc(OC)c(OC)c4OC)O3)c2)cc1` (stereo not given): the growth is 6.28% (active).
For the molecule `O=C(c1cc2ccccc2o1)c1nn(-c2ccccc2)/c(=N/N=Cc2cn(-c3ccccc3)nc2-c2cc3ccccc3oc2=O)s1`, the growth is 107% (inactive).
For `CCCCCCCCCCCCCCCCCCOc1ccccc1CC(=O)NCC[N+]1(C)CCCC1`, the growth was 8.69% (active).
Same read-out and setting: to `O=C(CSc1nc(-c2ccccc2)[nH]c1S(=O)(=O)c1ccccc1)NC1CC1` belongs 95.1% (inactive); to `CC(C)N1CCN(Cc2ccc3c(NNC(=O)c4ccccc4)nc4cc(F)ccc4n23)CC1`, 31.3% (inactive); to `O=S(=O)(NCCCNc1nccc(-c2c(-c3ccc(F)c(O)c3)nc3occn23)n1)c1ccccc1`, 73.6% (inactive).
On to `COc1cc(-c2csc(NC(=O)c3cc(-n4cnc(C)c4)cc(C(F)(F)F)c3)n2)cc(OC)c1OC`, for which the growth was 52.6% (inactive).
On to `COc1cc2c(c(OC)c1OC)CCC(c1cccc(C(=O)Nc3cccc(Br)c3)c1)O2` (stereo not given), for which the growth was 58.1% (inactive).
Still for that read-out and setting: to `Cc1nn(-c2ccccc2)c(Oc2ccccn2)c1-c1nc2ccccc2s1` belongs 92.6% (inactive).
Same read-out and setting: to `CSc1nnc(-c2cnn3c2NC(c2ccccc2)C3)n1-c1ccc(C(F)(F)F)cc1` (stereo not given) belongs 28.4% (inactive); to `Cc1ccc(-c2cc(-c3ccc(Cl)cc3)nc(NC(=O)c3cccnc3)n2)cc1`, 109% (inactive).
Consider `CC1=C(C(=O)OC(C)C)C(c2ccc3c(c2)OCO3)NC(=S)N1` (stereo not given), for which the growth is 103% (inactive).
On the same count and under the same terms, next, `CCOC(=O)c1c2c(n3ccc(C)cc13)C(=O)c1ccccc1C2=O`: 87.8% (inactive); `O=S(=O)(NCCNc1cc(-c2c(-c3cccc(O)c3)nc3sccn23)ccn1)c1ccc(C(F)(F)F)cc1`: 32.6% (inactive).
Regarding `Cc1nc2ncnc(Cl)c2[nH]1`, the growth is 80.9% (inactive).
On the same count and under the same terms, next, `N#Cc1nn(-c2cc(=O)[nH]c3ccc(Cl)cc23)c(N)c1C#N`: 101% (inactive); `C#COc1cccc(Nc2ncnc3ncc(NC(=O)CCl)cc23)c1`: -65.2% [6.25 µM] (active).
On the same count and under the same terms, next, `COC(=O)[C@]1(C)CCC[C@]2(C)[C@H]3C[C@H]4C(C(C)C)=C[C@]3(CC[C@H]21)[C@H]1[C@@H]4[C@@H](OCCC#N)CC[C@@H]1OCCC#N`: 6.91% (active).
